The campaign covered roughly 360,000 compounds. About 11,000 (3.1%) were called active. Not shown: some 2% with an inconclusive outcome. Rule as the data show it: active = fluorescence intensity above about 16000; inconclusive = no clear call, values can overlap the other calls; inactive = below that. Only a selection was taken, and actives are over-represented in it overall.

This passage reports fluorescence intensity results from PubChem BioAssay AID624483 (NMMLSC, 2012).

The nature of the test: compound fluorescence in toxin protease inhibitor counterscreen, primary screen, artefact control for toxin protease inhibitor project, biochemical, multiplex microsphere, HTS (AID 624483). The following applies: compound autofluorescence counterscreen, microsphere flow cytometry; hits give high values.
Consider `O=C1CC2(CC(c3ccc(Cl)cc3)=NO2)C(=O)N1c1ccccc1` (stereo unspecified), for which the fluorescence intensity was 5420 (inactive).

On to `Cc1csc(SCC(=O)Nc2ccc(C)c(S(=O)(=O)N(C)C)c2)n1`, for which the fluorescence intensity is 3940 (inactive).

Turning to `Cc1cccc(C)c1NC(=O)CN1C(=O)C(C)Oc2ccccc21` (stereo unspecified), the fluorescence intensity is 4620 (inactive).

In the case of `COc1ccc2oc(N)nc2c1`, the fluorescence intensity was 2890 (inactive).

On to `COc1ccc(-c2nnc(-c3ccc4ccccc4c3)o2)cc1`, for which the fluorescence intensity was 3860 (inactive).

With `O=C(NCC12CC3CC(C1)CC(CNC(=O)N1CCCC1)(C3)C2)N1CCCC1`, the fluorescence intensity is 16800 (active).

With `COc1ccc(NC(=O)CCCN2C(=O)C(c3ccccc3)Oc3cccnc32)cc1` (stereo unspecified), the fluorescence intensity is 5260 (inactive).

In the case of `CCCN1C(=O)C(NC(C)=O)c2cc(OC)ccc21` (stereo unspecified), the fluorescence intensity was 2550 (inactive).

`COc1ccc(/C=N/Nc2ncnc3sc4c(c23)CCCC4)cc1O`: the fluorescence intensity was 1980 (inactive).

Take `C[C@H](NC(=O)OC(C)(C)C)c1nnc(SCC(=O)Nc2ccc(Br)cc2)o1`: the fluorescence intensity was 16800 (active).

Consider `COc1ccc2c(c1)C(C)=CC(C)(C)N2C(=O)Nc1ccccc1`, for which the fluorescence intensity was 2880 (inactive).

In the case of `CCN(CC)C(=O)c1ccc(NC(=O)c2cc(-n3cnnc3)ccc2Cl)cc1`, the fluorescence intensity is 23800 (active).

Regarding `O=C(COc1ccccc1Cl)N1N=C(c2cccs2)CC1c1ccco1` (stereo unspecified), the fluorescence intensity was 3750 (inactive).

For the molecule `COc1ccc(O)c(C=Nc2cc(C)on2)c1`, the fluorescence intensity is 22400 (active).

As for `COc1ccc2oc(=O)cc(CN3CCOCC3)c2c1`, the fluorescence intensity was 4180 (inactive).

Regarding `COc1ccc(C2C(C#N)=C(N)Oc3cc(N)ccc32)cc1OC` (stereo unspecified), the fluorescence intensity was 23300 (active).

As to `Cc1ccc(C(=O)c2ccc(N3CCN(C)CC3)c([N+](=O)[O-])c2)cc1`, the fluorescence intensity is 2490 (inactive).

For the molecule `Nc1c(-c2ccc(F)cc2)cnc2ncnn12`, the fluorescence intensity is 6020 (inactive).

Regarding `COCCOC(=O)C1=C(C)Nc2nc(C)nn2C1c1ccccc1` (stereo unspecified), the fluorescence intensity was 17100 (active).

`CS(=O)(=O)/C(C#N)=C/c1cccn1S(=O)(=O)c1ccc([N+](=O)[O-])cc1`: the fluorescence intensity is 5100 (inactive).

With `CN1C(=O)[C@H]2[C@@H](/C=C/c3ccccc3)N3C(=O)CN(Cc4ccc(-c5ccccc5)cc4)C(=O)[C@@]3(C)[C@H]2C1=O`, the fluorescence intensity is 3800 (inactive).

For `CSc1ccc(CNC(=O)C2(C)CCCN2C)cc1` (stereo unspecified), the fluorescence intensity is 3920 (inactive).

For `CN(C)C(=O)c1cccc(-c2cnc3sc(NCc4ccc5c(c4)OCO5)nn23)c1`, the fluorescence intensity is 3900 (inactive).

Turning to `CCOC(=O)N1CCN(c2c(NCCCN3CCCC(C)C3)c(=O)c2=O)CC1` (stereo unspecified), the fluorescence intensity is 4370 (inactive).

Consider `CN(C)c1nc(N)nc(CSc2ccccn2)n1`, for which the fluorescence intensity was 19900 (active).

Regarding `CC(Oc1ccc(Cl)cc1Cl)C(=O)/C=C/N(C)C` (stereo unspecified), the fluorescence intensity was 18300 (active).

For the molecule `CN(C(=O)COC(=O)CCCc1c[nH]c2ccccc12)c1c(N)n(Cc2ccccc2)c(=O)[nH]c1=O`, the fluorescence intensity was 3770 (inactive).

With `COc1ccc(-c2[nH][nH]c(=O)c2NC(=O)c2ccc([N+](=O)[O-])cc2)cc1`, the fluorescence intensity is 4210 (inactive).

As to `CC(C)(C)SCCSC1=CC(=O)CC(c2ccccc2)C1` (stereo unspecified), the fluorescence intensity is 3630 (inactive).

`O=c1c2ccccc2nc(-c2ccc(Cl)cc2Cl)n1-c1ccncc1`: the fluorescence intensity was 18700 (active).

For the molecule `CC(=O)Nc1cccc(-c2cc(NC=O)c3ncc(-c4ccc(F)c(Cl)c4)n3c2)c1`, the fluorescence intensity is 4090 (inactive).

Turning to `Cc1cc(-c2ccccc2)nc(N2CCC(C(=O)NC34CC5CC(CC(C5)C3)C4)CC2)n1`, the fluorescence intensity is 3890 (inactive).

As to `O=C(NCCCN1CCCCC1)c1ccc2c(c1)NC(=O)C(N1CCOCC1)S2` (stereo unspecified), the fluorescence intensity was 20400 (active).

`Cc1ccc(CNC(=O)CCNS(=O)(=O)c2ccc(Br)s2)cc1`: the fluorescence intensity was 3440 (inactive).

In the case of `COc1ccc(CCNC(=O)C2CCCN(S(=O)(=O)c3ccc(OC)cc3)C2)cc1` (stereo unspecified), the fluorescence intensity was 5700 (inactive).

For `COC(=O)c1nc(NC(=O)c2ccc(F)cc2)n[nH]1`, the fluorescence intensity was 3910 (inactive).

On to `CCCCc1nnc(NC(=O)CSc2nc(C)cc(=O)[nH]2)s1`, for which the fluorescence intensity was 22200 (active).

In the case of `COc1ccc(C)cc1S(=O)(=O)N(CC(=O)Nc1cccc([N+](=O)[O-])c1)c1ccc(C)cc1`, the fluorescence intensity is 2390 (inactive).

Take `O=[N+]([O-])c1ccc(NCCCN2CCOCC2)c(Cl)c1`: the fluorescence intensity is 22800 (active).

With `COc1ccc(C(=O)NCCc2ccc(S(N)(=O)=O)cc2)cc1OC`, the fluorescence intensity was 17500 (active).

`CC(=O)c1cc(NC(=O)c2ccccc2)c(=O)oc1/C=C/N(C)C`: the fluorescence intensity is 24500 (active).

Take `O=C1NC[C@H](CCCCN2C[C@H](Cc3ccc(O)cc3)N(CCc3ccccc3)C(=O)C2=O)N(CCc2ccccc2)C1=O`: the fluorescence intensity is 5840 (inactive).

`COc1ccccc1C(=O)c1ccccc1C(=O)c1ccccc1`: the fluorescence intensity is 4030 (inactive).

For the molecule `O=S(=O)(c1ccc(Cl)cc1)N1CCCN(c2ccc(C(F)(F)F)cn2)CC1`, the fluorescence intensity was 6060 (inactive).

Consider `CC1CCC(NS(=O)(=O)c2ccc3c(c2)CC(=O)N3)CC1` (stereo unspecified), for which the fluorescence intensity was 6000 (inactive).

In the case of `CC(=O)N1CCC(N(C(=O)Nc2ccc(Cl)cc2)C(C)C)CC1`, the fluorescence intensity is 4610 (inactive).

Consider `CCOc1ccc(OCc2cccc(C(=O)N(CC)CC)c2)cc1`, for which the fluorescence intensity is 2210 (inactive).

Turning to `CC(=O)N1CCN(C(=O)c2cc(-c3ccc(C)o3)nc3ccccc23)CC1`, the fluorescence intensity is 7930 (inactive).

In the case of `O=C(NCc1cccnc1)c1cc(C2CCCN(C(=O)CCCc3ccccc3)C2)on1` (stereo unspecified), the fluorescence intensity was 3480 (inactive).

Regarding `O=C(C1CC(=O)N(C2CCCC2)C1)N1CCN(c2cccc(C(F)(F)F)c2)CC1` (stereo unspecified), the fluorescence intensity was 5860 (inactive).

As to `CC(=O)Nc1ccc(S(=O)(=O)NC2(C(F)(F)F)C(=O)Nc3c2c(=O)[nH]c(=O)n3Cc2ccccc2)cc1` (stereo unspecified), the fluorescence intensity was 2630 (inactive).

For the molecule `Cc1ccccc1Nc1nc(N)nc(CSc2ccccc2)n1`, the fluorescence intensity was 2510 (inactive).

As to `COc1ccc2nc(-c3ccccn3)ccc2c1`, the fluorescence intensity was 4000 (inactive).

Consider `O=c1cc(-c2ccccc2)nc(N2CCCCC2)[nH]1`, for which the fluorescence intensity is 6120 (inactive).

With `CCOC(=O)c1nnn(-c2nonc2-n2cccc2)c1CN1CCOCC1`, the fluorescence intensity is 10800 (inactive).

On to `O=C1c2cccnc2C(Nc2ccc(S(=O)(=O)N3CCCCCC3)cc2)N1Cc1ccccc1` (stereo unspecified), for which the fluorescence intensity was 21600 (active).

For `Cc1ccc(CNC(=O)c2ccc3c(c2)S(=O)(=O)c2ccccc2C3=O)cc1`, the fluorescence intensity is 3750 (inactive).

In the case of `C=CCn1c(SCc2ccc(Cl)c(Cl)c2)nnc1C(CO)NC(=O)c1ccc(OC)cc1` (stereo unspecified), the fluorescence intensity was 2760 (inactive).

Take `Cc1cccnc1C(NC(=O)C1CCN(Cc2ccc(Cl)c(Cl)c2)CC1)c1ccc(Cl)cc1` (stereo unspecified): the fluorescence intensity is 3480 (inactive).

As to `COC(=O)C1C(=O)CC(C)(O)C(C(=O)OC)C1c1ccc2c(c1)OCO2` (stereo unspecified), the fluorescence intensity was 8340 (inactive).

On to `Cc1cccc(CN2CCN(C3CN(Cc4ccccc4)S(=O)(=O)C3)CC2)c1` (stereo unspecified), for which the fluorescence intensity is 5880 (inactive).

Regarding `CCCCCCCCN1C(=O)[C@H](CC(=O)NCc2cccc3ccccc23)C[C@@]2(C(=O)OC)CCCCC=C12`, the fluorescence intensity is 4630 (inactive).

With `CN1CCN(C(=O)c2ccc(NC(=O)c3ccc(Br)o3)cc2)CC1`, the fluorescence intensity is 5550 (inactive).

Consider `C=C(C)CSc1nnc(-c2ccc(C)cc2)n1N`, for which the fluorescence intensity was 9220 (inactive).

`COCCCNC(=O)c1cccc2c(-c3ccc(O)c(OC)c3)coc12`: the fluorescence intensity was 3660 (inactive).

Regarding `N#Cc1ccc(C(=O)Nc2nc(-c3cccs3)c(C(=O)C(F)(F)F)s2)cc1`, the fluorescence intensity is 4970 (inactive).

Consider `Cc1ccc(NC(=O)CSc2nnc(COc3ccccc3C)o2)cc1`, for which the fluorescence intensity was 3160 (inactive).

As to `CCOC(=O)Cc1csc(NC(=O)CSc2nnc(-c3cccnc3)n2Cc2ccco2)n1`, the fluorescence intensity is 4600 (inactive).

Consider `CCOC(=O)Cc1ncccc1C(=O)Nc1ccc(OC)cc1`, for which the fluorescence intensity was 3720 (inactive).

As for `O=C(O)C(c1cccs1)C1(O)CCCCC1` (stereo unspecified), the fluorescence intensity is 3860 (inactive).

`COc1cccc(CN2C(=O)CCC2(C)C(=O)NC2CCCCCC2)c1` (stereo unspecified): the fluorescence intensity was 21300 (active).

Regarding `Cc1cc(Br)cn2c(Cc3cccc(F)c3)c(-c3cccc(Br)c3)nc12`, the fluorescence intensity is 5680 (inactive).

As to `O=C(NCC(=O)N1CCC2(CC1)NCCc1[nH]cnc12)c1ccc(Br)cc1`, the fluorescence intensity was 4440 (inactive).

Consider `CC1(C(=O)NCc2ccc3c(c2)OCO3)CCN1C(=O)Cc1cccc2ccccc12` (stereo unspecified), for which the fluorescence intensity was 2930 (inactive).

For `CC(=O)Nc1cc(-c2ccccc2F)cn2c(-c3cccc(C(F)(F)F)c3)cnc12`, the fluorescence intensity is 3600 (inactive).

Turning to `CCCCC[C@H](C)N1C[C@@H](COCc2ccccc2)Oc2cc(N3CCC[C@@H]3CO)ccc2S1(=O)=O`, the fluorescence intensity is 5890 (inactive).

With `COc1ccc(Sc2ccc(NC(=O)c3cccc(Cl)c3)cc2C#N)cc1`, the fluorescence intensity was 3440 (inactive).

Turning to `COC(=O)C1=C(C)N(C)C(=S)NC1c1cc(OC)ccc1OC` (stereo unspecified), the fluorescence intensity was 4360 (inactive).

On to `COc1ccc(OC)c(C(=O)c2coc3ccc(OC)cc23)c1`, for which the fluorescence intensity is 2950 (inactive).

As for `CCC(=O)N1CCC(C)(C(=O)Nc2cc(OC)c(OC)c(OC)c2)C1` (stereo unspecified), the fluorescence intensity is 3060 (inactive).

For `CC(C)(C)OC(=O)N(Cc1ccccc1)Cc1ccc(OCc2cccc(NC(=O)c3ccccc3)c2)cc1`, the fluorescence intensity is 3640 (inactive).

As for `COc1ccccc1Cc1c(-c2ccc(Cl)cc2)nc2ccc(Cl)cn12`, the fluorescence intensity is 8280 (inactive).

For the molecule `O=C(Cn1cc(C(F)(F)F)ccc1=O)N/N=C/c1ccc(Cl)cc1Cl`, the fluorescence intensity was 1980 (inactive).

Take `Cc1ccc(NC(=O)CSc2nc(CSc3ccc(C)cc3)cc(=O)[nH]2)cc1`: the fluorescence intensity was 4220 (inactive).

In the case of `N[C@@H](Cc1ccccc1)C(=O)N1CCOCC1`, the fluorescence intensity was 3920 (inactive).

Take `COc1ccccc1CNC(=O)c1cc(-c2cc(Cl)ccc2C)n[nH]1`: the fluorescence intensity is 3000 (inactive).

As to `CNC(=S)NNC(=O)c1sccc1OCc1ccccc1`, the fluorescence intensity was 22300 (active).

With `COc1ccc(NC(=O)C2(C)Cc3c(-c4cccc(NC(C)=O)c4)ccnc3O2)cc1OC` (stereo unspecified), the fluorescence intensity is 3020 (inactive).

For the molecule `Cc1cc(S(=O)(=O)NCc2ccccn2)c(Cl)cc1Cl`, the fluorescence intensity was 3790 (inactive).

Regarding `COc1cc(NC(=O)c2ccccc2)c(OC)cc1NC(=O)Cc1ccccc1`, the fluorescence intensity was 4090 (inactive).

`CC1(C)C(C=C(Cl)Cl)C1C(=O)NC(O)C(=O)c1ccccc1` (stereo unspecified): the fluorescence intensity was 3770 (inactive).

As for `Cc1ccc(NC(=O)CCNS(=O)(=O)c2ccc3c(c2)oc(=O)n3C)cc1C`, the fluorescence intensity was 22000 (active).

Turning to `CCOc1ccc(NC(=O)c2ccc(NC(=O)C3CCCO3)cc2)cc1` (stereo unspecified), the fluorescence intensity was 5940 (inactive).

For `CC1(C(=O)NS(=O)(=O)c2ccccc2)CCN1C(=O)Cc1ccc(-c2ccccc2)cc1` (stereo unspecified), the fluorescence intensity was 3470 (inactive).

Regarding `Clc1ncn(CCOc2ccccc2)c1Cl`, the fluorescence intensity is 3990 (inactive).

For `Oc1ccc2ccc3cccc[n+]3c2c1`, the fluorescence intensity was 4220 (inactive).
